# Screening results (PubChem BioAssay)
# RMI-FANCM inh = blocks RMI1/RMI2 complex binding to FANCM MM2 peptide; hit rate 0.58% among 70,000; FP signal (polarization) at 33 µM; Fluorescence polarization, RMI core complex with F-MM2 peptide; hits give low values; AID 1159607; in the data active = FP signal below about 40
# Hits are given with their value; n = inactive; ! = not confirmed by another sample. The entries come from a sample that favours hits as a whole.
SMILES,RMI-FANCM inh
O=c1ccc(-c2cccnc2)nn1CCNS(=O)(=O)c1cccs1,n
N#Cc1c(N=Cc2cc(Br)cc(Br)c2O)sc2c1CCCC2,n
Oc1c(Cl)cc(Cl)cc1C=Nc1ccc(N2CCOCC2)cc1,n
O=C(Nc1cccc2c1C(=O)c1ccccc1C2=O)c1ccc([N+](=O)[O-])cc1,n
CC(=O)N1CCc2ccc(NC(=O)C3CCCC3)cc2C1,n
O=C(CSc1nnc(NC(=O)c2ccccc2C(F)(F)F)s1)Nc1nc2ccccc2s1,n
COc1ccc(C)cc1S(=O)(=O)NCCOc1ccc2nnc(-c3ccccc3)n2n1,n
CCNC(=O)CCn1cnc2c(cnn2C(C)(C)C)c1=O,n
C=CCNC(=O)c1nnc2n(c1=O)CCN2c1ccc(F)cc1,n
COc1ccc(OC)c(S(=O)(=O)Nc2cc3c4c(c2)CCC(=O)N4CCC3)c1,n
Cc1ccc2nc(C)c(NC(=O)Cc3cccs3)c(=O)n2c1,28
Cc1ccc(C)c(-c2nnc(NC(=O)c3ccc(S(=O)(=O)N4CCc5ccccc54)cc3)o2)c1,18
COc1ccc(-c2c(C#N)c(SCC(=O)c3ccc4c(c3)OCO4)nc3c2C(=O)CC(C)(C)C3)cc1,n
CCN1CCC[C@H]1CNC(=O)c1c(OC)ccc(I)c1O,n
COc1ccc(NC(=O)c2ccc(Cl)s2)c2ccccc12,n
CCOc1ccc(N2CC(NC(=O)NCC3CCCO3)CC2=O)cc1 (stereo not given),n
O=C(CCCN1C(=O)/C(=C2\SC(=S)N(CCCC(=O)Nc3cccc(C(=O)O)c3)C2=O)SC1=S)Nc1cccc(C(=O)O)c1,n
OCCN/N=C\c1cc(Cl)cc(Cl)c1O,n
O=C(Cc1ccc([N+](=O)[O-])cc1)N/N=C\c1cn(-c2ccccc2)nc1-c1ccccc1,n
CCOC(=O)N1CCN(C(=O)C(=O)c2cn(CC(=O)N3CCCCC3)c3ccccc23)CC1,n
CCN1CCCc2cc(CCNC(=O)C(=O)NCCOC)ccc21,13
CC(C)C[C@H](NC(=O)[C@H]1CCCN1C(=O)OCc1ccccc1)C(=O)O,n
COc1ccc(CC(=O)Nc2nc3c(OC)cc([N+](=O)[O-])cc3s2)cc1C,n
O=C(CN1CCN(Cc2nc(-c3ccco3)cs2)CC1)N1CCCC1,40
COc1cc(C)c(C)cc1S(=O)(=O)NCC(c1ccc(N(C)C)cc1)N1CCc2ccccc21 (stereo not given),19
SMILES,RMI-FANCM inh
Cc1cc(NS(=O)(=O)c2ccc(NC(=O)c3cc(Cl)ccc3[N+](=O)[O-])cc2)no1,n
O=C1N=c2ccccc2=CC1=Cc1sc(=S)n(Cc2ccccc2)c1O,n
OC(c1nc2ccccc2[nH]1)C(O)c1nc2ccccc2[nH]1 (stereo not given),n
CC(O)=c1c(=O)nc2ccc(Cl)c3c2=c1c1ccccc1c3=O,-21
CCOC(=O)/C(C#N)=C/c1ccc(OC)s1,n
CO/N=C(/C(=O)N[C@@H]1C(=O)N2C(C(=O)O)=C(C[N+]3(C)CCCC3)CS[C@H]12)c1csc(N)n1,n
CSc1nccc(-c2sc(-c3ccc(Cl)cc3)nc2C)n1,32
O=C(Nc1ccc(N2CCOCC2)c(C(=O)O)c1)c1ccccc1,n
COc1ccc(N2CCN(CC(O)COc3c(F)cc(Br)cc3F)CC2)cc1 (stereo not given),n
COCC(=O)NCCOc1ccc2nnc(-c3ccccc3)n2n1,26
Cc1cc2cc(CNC(=O)c3ccccc3Br)ccc2n1C,n
CC(C)C(=O)N1c2ccccc2CC1C(N)=O (stereo not given),n
CS(=O)(=O)c1ccc2nc(N(Cc3cccnc3)C(=O)c3cccc(C(F)(F)F)c3)sc2c1,n
Cc1oc(-c2cccc(C(F)(F)F)c2)cc1C(=O)Nc1ccc(S(N)(=O)=O)cc1,n
Cc1ccc(-c2csc(NC(=O)c3nc4ccccc4s3)n2)cc1,n
COc1cc(C)c(C)cc1S(=O)(=O)NCC(c1ccsc1)N1CCc2ccccc2C1 (stereo not given),n
COC(=O)c1sc(-c2ccccc2)cc1NC(=O)c1cc2c(ccc3ccccc32)oc1=O,31
O=S(=O)(O)c1nc2ccccc2o1,n
Cc1cc2cc(CNC(=O)c3ccccc3F)ccc2n1C,n
CCN1CCCC1CNC(=O)c1cc(S(N)(=O)=O)ccc1OC (stereo not given),2!
O=S(=O)(N/N=C\c1cc(Br)ccc1O)c1ccccc1,n
O=C(CCS(=O)(=O)c1ccc(F)cc1)Nc1nnc(-c2cccnc2)o1,n
O=C(/C=C/c1ccc([N+](=O)[O-])cc1)Nc1cccc2c1C(=O)NC2=O,n
O=c1c(Cl)c2oc3ccccc3nc-2c2ccccc12,32
Cc1nc(-n2nc(-c3ccco3)cc2NC(=O)COc2ccccc2F)[nH]c(=O)c1C,n
SMILES,RMI-FANCM inh
Cc1ccc(N=C2C=C(SC#N)C(=O)C(SC#N)=C2)cc1,-16
N#C/C(=C\c1ccc(-c2cccc(C(F)(F)F)c2)o1)C(N)=S,n
COCCn1c(=NC(=O)c2cc(C)no2)sc2cc(S(C)(=O)=O)ccc21,n
COC(=O)/C(C#N)=C/c1ccc(SC)s1,32
Cc1ccc(-c2cc(C(=O)NCCN3CCOCC3)c3c(C)nn(C4CCS(=O)(=O)C4)c3n2)cc1 (stereo not given),n
Cc1nc(-n2nc(-c3ccco3)cc2NC(=O)c2cc3ccccc3o2)[nH]c(=O)c1C,23
O=C(CSc1nc(-c2ccccc2)cs1)NC1CCS(=O)(=O)C1 (stereo not given),n
Cn1nc2c(c1NC(=O)COc1ccccc1)CCC2,n
C=CCn1c(N)c(S(=O)(=O)c2ccc(Cl)cc2)c2nc3ccccc3nc21,n
C=CCn1c(=NC(=O)c2ccccc2I)sc2cc(S(C)(=O)=O)ccc21,n
CCN1CCCc2cc(CCNC(=O)C(=O)NCCN3CCOCC3)ccc21,n
Cc1ccc(CNC(=O)C(=O)NCC(c2ccsc2)N(C)C)cc1 (stereo not given),n
CC1=C(Cl)C(O)=CC(=O)C12Oc1cc(O)c(Cl)c(C)c1C2=O (stereo not given),11
Cc1nccc(-c2sc(-c3cccs3)nc2C)n1,n
CCOC(=O)C(C)Sc1nnc2[nH]c(=O)c3c(n12)CCCC3 (stereo not given),n
O=C(O)CC(NS(=O)(=O)c1cc(S(=O)(=O)NC(CC(=O)O)c2ccccc2)c2cccc3c2c1NC3=O)c1ccccc1 (stereo not given),n
Cc1ccc(C)c2sc(NC(=O)c3ccccc3Br)nc12,n
CCC(=O)Nc1ccc(SCC(=O)Nc2ccc(F)cc2F)nn1,n
N#Cc1c(SCC(=O)Nc2ccccc2)nc2c(c1-c1ccc(OCc3ccccc3)cc1)CCCC2,n
COC(=O)C[C@H]1C(C)(C)C(=O)[C@@H]2CC3=C4CC(OC)O[C@@H](c5ccoc5)[C@]4(C)CCC3[C@@]1(C)C2=O (stereo not given in full),n
COc1ccc(CCS(=O)(=O)NCC2CCN(Cc3ccccc3)CC2)cc1,n
N#Cc1ccc(-c2cccs2)s1,n
O=C1/C(=C/c2ccc(-c3cccc(C(F)(F)F)c3)o2)SC(=S)N1CCCN1CCOCC1,n
C=Cc1ccc(CSc2nccn3nc(-c4ccc(OC)cc4)cc23)cc1,n
CCOc1ccc(-c2ccc(=O)n(CCNC(=O)COc3ccc(C(=O)c4ccccc4)cc3)n2)cc1,n
Nc1cc2c3c(c1)CCC(=O)N3CCC2,21
